In PubChem BioAssay:
The source made the active and inactive calls. Unless noted, the rule behind the calls is not given here.

How the values were obtained:
[1] = compound effects on lung adenocarcinoma cell viability – A549, calcein-AM fluorescence, 48 h, basal, profiling panel (AID 1162); conditions: higher = more signal; note: test concentration not given here
[2] = compound effects on differentiated 3T3-L1 adipocyte viability – cell-based, 3T3-L1 adipocytes, calcein-AM fluorescence, 48 h, basal, profiling panel (AID 1163); conditions: 3T3-L1 adipocytes viability, higher = more signal; note: test concentration not given here
[3] = compound effects on hepatocellular carcinoma cell viability – HepG2, calcein-AM fluorescence, 48 h, basal, profiling panel (AID 1164); conditions: higher = more signal; note: test concentration not given here
[4] = compound effects on multiple myeloma cell viability – MM1S, calcein-AM fluorescence, 48 h, basal, profiling panel (AID 1165); conditions: higher = more signal; note: test concentration not given here
[5] = calcein-AM signal in unstimulated myeloma cells – cell-based, calcein-AM fluorescence, 48 h, PK04 Diversity Set, profiling panel (AID 1166); conditions: RPMI8226 myeloma viability, higher = more signal;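 note: cells grown under basal conditions without added stimulus; test concentration not given here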
[6] = JC-1 mitochondrial signal, unstimulated HepG2 cells – cell-based, JC-1 fluorescence, 24 h, 100 nL compound, profiling panel (AID 1167); conditions: HepG2 mitochondrial potential, higher = more signal; note: test concentration not given here
[7] = JC-1 mitochondrial signal, unstimulated adipocytes – cell-based, JC-1 fluorescence, 3T3-L1 adipocytes, 24 h, 100 nL compound, profiling panel (AID 1168); conditions: JC-1 mitochondrial fluorescence, higher = more signal, called active from +8 up or from −8 down; note: test concentration not given here
[8] = JC-1 mitochondrial signal, unstimulated myeloma cells – cell-based, JC-1 fluorescence, RPMI8226, 24 h, 100 nL compound, profiling panel (AID 1169); conditions: JC-1 mitochondrial potential fluorescence, higher = more signal; note: test concentration not given here
[9] = JC-1 mitochondrial signal, unstimulated MM1S myeloma – cell-based, JC-1 fluorescence, 24 h, 100 nL compound, profiling panel (AID 1170); conditions: MM1S mitochondrial potential, higher = more signal; note: test concentration not given here
[10] = resazurin metabolic signal in A549 cells – cell-based, resazurin fluorescence, 24 h, PK04 Diversity Set, profiling panel (AID 1171); conditions: A549 viability, higher = more signal, called active from +8 up or from −8 down; note: test concentration not given here
[11] = resazurin metabolic signal in HepG2 cells – cell-based, resazurin fluorescence, 24 h, PK04 Diversity Set, profiling panel (AID 1172); conditions: HepG2 viability, higher = more signal; note: test concentration not given here
[12] = budding yeast growth changes without added modifier – OD600, strain BY4716, 24 h, basal condition, primary screen (AID 1173); conditions: S. cerevisiae BY4716 growth, OD600, 24 h; higher = more signal, called active from +8 up or from −8 down
[13] = viability profiling in MM1S myeloma cells – cell-based, resazurin fluorescence, basal, 24 h, PK04 Diversity Set, profiling panel (AID 1174); conditions: higher = more signal, called active from +8 up or from −8 down; note: test concentration not given here
[14] = target: Dihydroorotate dehydrogenase (quinone), mitochondrial (Plasmodium falciparum (isolate 3D7)) (UniProt Q08210); test: inhibition of P. falciparum DHODH – biochemical, C-terminal His tag, absorbance 600 nm, primary screen (AID 1175); conditions: PfDHODH enzyme, DCIP absorbance 600 nm; higher = more signal, called active from +8 up or from −8 down;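 note: recombinant parasite enzyme with a five histidine tag at its C terminus; test concentration not given here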
Chain of Dihydroorotate dehydrogenase (quinone), mitochondrial (Plasmodium falciparum (isolate 3D7)) (Q08210 whole entry, looked up): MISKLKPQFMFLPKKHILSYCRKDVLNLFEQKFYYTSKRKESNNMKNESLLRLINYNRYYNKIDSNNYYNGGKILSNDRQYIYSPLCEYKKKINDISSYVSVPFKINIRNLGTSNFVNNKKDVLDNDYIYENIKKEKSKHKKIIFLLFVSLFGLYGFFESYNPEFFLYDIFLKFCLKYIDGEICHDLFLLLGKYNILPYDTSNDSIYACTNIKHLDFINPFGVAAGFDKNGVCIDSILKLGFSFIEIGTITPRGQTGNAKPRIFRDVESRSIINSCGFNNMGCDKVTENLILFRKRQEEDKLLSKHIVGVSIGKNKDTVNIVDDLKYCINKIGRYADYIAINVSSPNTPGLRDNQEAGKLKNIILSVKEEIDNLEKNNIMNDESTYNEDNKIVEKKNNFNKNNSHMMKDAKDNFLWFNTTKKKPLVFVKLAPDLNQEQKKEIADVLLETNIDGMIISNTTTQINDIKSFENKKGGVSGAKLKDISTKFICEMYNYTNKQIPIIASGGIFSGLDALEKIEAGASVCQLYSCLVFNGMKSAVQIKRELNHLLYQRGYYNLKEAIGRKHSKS

[15] = inhibition of PAO1 biofilm formation – strain PAO1, LB-PBS medium, absorbance 600 nm, primary screen (AID 1176); note: test concentration not given here; conditions: P. aeruginosa PAO1 growth/biofilm, A600, 12 h; higher = more signal
[16] = growth modulation of vineyard yeast isolate – strain RM11-1a, OD600, basal, 24 h, primary screen (AID 1177);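 note: cultures grown under basal conditions with no added stressor; test concentration not given here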; conditions: S. cerevisiae RM11-1a growth, OD600, 24 h; higher = more signal, called active from +8 up or from −8 down
[17] = growth of efflux-deficient E. coli DRC39 – strain DRC39, OD650, 24 h, E. coli filamentation inducers, primary screen (AID 1178);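 note: growth measured as culture turbidity by optical density at 650 nm; test concentration not given here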; conditions: E. coli DRC39 acrAB, higher = more signal, called active from +8 up or from −8 down
[18] = growth of efflux-deficient E. coli DRC39 – strain DRC39, OD650, 48 h, E. coli filamentation inducers, primary screen (AID 1179);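 note: screen aims at cell division blockers that make cells filament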; conditions: E. coli DRC39 delta-acrAB growth, higher = more signal, called active from +8 up or from −8 down
[19] = viability profiling in RPMI8226 myeloma cells – cell-based, resazurin fluorescence, basal, 24 h, PK04 Diversity Set, profiling panel (AID 1180); conditions: higher = more signal;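 note: RPMI8826 multiple myeloma cell line at 5000 cells per well; test concentration not given here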
[20] = target: E3 ubiquitin-protein ligase XIAP (Homo sapiens) (UniProt P98170); test: small molecules binding XIAP protein – biophysical, small-molecule microarray, fluorescence 635 nm, primary screen (AID 1181); conditions: higher = more signal;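 note: score merges 667 nm emission and signal to noise over triplicate slides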
Chain of E3 ubiquitin-protein ligase XIAP (Homo sapiens) (P98170 whole entry, looked up): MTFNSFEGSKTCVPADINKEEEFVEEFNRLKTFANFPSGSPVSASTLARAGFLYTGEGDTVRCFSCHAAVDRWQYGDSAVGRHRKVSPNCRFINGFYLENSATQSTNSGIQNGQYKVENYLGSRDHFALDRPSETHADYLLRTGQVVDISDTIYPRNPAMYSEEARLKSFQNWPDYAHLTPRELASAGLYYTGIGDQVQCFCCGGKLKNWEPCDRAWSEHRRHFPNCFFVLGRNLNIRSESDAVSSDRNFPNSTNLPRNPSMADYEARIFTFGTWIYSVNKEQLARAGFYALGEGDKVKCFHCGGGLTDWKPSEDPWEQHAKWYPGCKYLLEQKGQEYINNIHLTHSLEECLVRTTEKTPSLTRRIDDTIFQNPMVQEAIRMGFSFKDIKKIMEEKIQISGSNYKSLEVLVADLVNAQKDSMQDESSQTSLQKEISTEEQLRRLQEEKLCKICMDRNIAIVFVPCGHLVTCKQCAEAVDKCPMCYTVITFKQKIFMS

Row | Structure (SMILES) | z-score [1] | z-score [2] | z-score [3] | z-score [4] | z-score [5] | z-score [6] | z-score [7] | z-score [8] | z-score [9] | z-score [10] | z-score [11] | z-score [12] | z-score [13] | composite z-score [14] | z-score [15] | z-score [16] | z-score [17] | z-score [18] | z-score [19] | composite z-score [20]
1 | COC(=O)[C@@]1(Cc2ccc(OC)cc2)[C@H]2c3cc(C(=O)N4CCCC4)n(Cc4c(CO)[nH]cc(C)c4=O)c3C[C@H]2CN1C(=O)c1ccccc1 | -0.37 | 0.454 | 0.375 | -0.206 | 0.501 | 2.94 | 0.926 (inactive) | 0.166 | -1.19 | 0.582 (inactive) | 0.229 | 0.684 (inactive) | 0.421 (inactive) | -1.21 (inactive) | 0.548 (inactive) | 0.124 (inactive) | 0.153 (inactive) | 1.17 (inactive) | 0.572 | 0.477
2 | O=C1C[C@@](C(=O)NC2CC2)(c2ccc([N+](=O)[O-])cc2)[C@@H](c2ccc(CO)cc2)N1C1CCCCC1 | 1.91 | 1.24 | -0.0212 | -0.177 | -1.3 | 1.28 | 0.0821 (inactive) | -0.00601 | -1.18 | 1.04 (inactive) | 0.363 | -1.44 (inactive) | 1.23 (inactive) | -6.96 (inactive) | 1.46 (inactive) | -2.37 (inactive) | 0.0991 (inactive) | -0.0005 (inactive) | 1.48 | -0.0574
3 | COc1cc(C(O)C2C=CC3C(=O)N(c4ccccc4)C(=O)C3N2Nc2ccccc2F)cc(OC)c1OC (stereo not given) | 0.0221 | -0.603 | -0.162 | -1.76 | -1.63 | -1.15 | -1.01 (inactive) | 0.446 | 0.142 | -0.28 (inactive) | -0.514 | 0.886 (inactive) | -0.565 (inactive) | 0.0998 (inactive) | 0.437 (inactive) | 0.881 (inactive) | -0.631 (inactive) | -0.765 (inactive) | -0.17 | 0.081
4 | CCOC(=O)C1=CCC(c2cc3ccccc3[nH]2)N(CCN2CC(C(=O)OCC)=CCC2c2cc3ccccc3[nH]2)C1 (stereo not given) | -0.638 | 0.552 | 0.105 | 0.183 | -0.54 | -0.4 | -0.73 (inactive) | -0.111 | -1.83 | 0.161 (inactive) | -0.474 | 0.897 (inactive) | -1.98 (inactive) | 0.268 (inactive) | 0.878 (inactive) | 0.614 (inactive) | 0.852 (inactive) | -0.732 (inactive) | -0.458 | 1.16
5 | CCCNC(=O)[C@@]1(Sc2ccc(C)cc2)CC(=O)N(Cc2ccccc2Cl)[C@@H]1c1ccc(CO)cc1I | 1.43 | -0.139 | 1.01 | -1.9 | -1.67 | 0.377 | 0.667 (inactive) | -0.547 | -1.87 | 0.204 (inactive) | 0.766 | -4.16 (inactive) | -3.58 (inactive) | -0.139 (inactive) | 0.034 (inactive) | -0.641 (inactive) | 0.466 (inactive) | 1.01 (inactive) | -1.28 | -0.302
6 | Cc1ccc(S[C@]2(C(=O)NCCCN(C)C)CC(=O)N(Cc3ccccc3C(F)(F)F)[C@@H]2c2ccc(CO)cc2I)cc1 | 0.476 | 0.449 | -0.297 | -2.72 | -1.87 | -0.817 | -0.395 (inactive) | -0.302 | -1.35 | 0.537 (inactive) | 0.0689 | -4.57 (inactive) | -3.16 (inactive) | -0.168 (inactive) | -0.0065 (inactive) | -1.55 (inactive) | -0.108 (inactive) | -0.65 (inactive) | -1.42 | 0.191
7 | C=CCNC(=O)[C@@H]1[C@H]2C(=O)O[C@H](c3ccccc3)[C@H](c3ccccc3)N2[C@H](c2ccc(OCCO)cc2)[C@@]12C(=O)Nc1ccc(C#CC3(O)CCCCCC3)cc12 | -0.134 | 1.84 | -1.39 | -1.29 | -2.43 | -1.16 | -0.848 (inactive) | -0.862 | -0.962 | 0.355 (inactive) | -1.01 | 0.933 (inactive) | -2.37 (inactive) | 0.315 (inactive) | 2.09 (inactive) | 1.16 (inactive) | -0.347 (inactive) | -0.797 (inactive) | -2 | -0.0095
